# PubChem BioAssay AID504453 (The Scripps Research Institute Molecular Screening Center, 2011)
# Results with a measured potency or affinity are listed apart. The source made the active and inactive calls. How the calls were made is not given here.
# Target: Peroxisome proliferator-activated receptor gamma (Homo sapiens) (UniProt P37231)
# Assay: competitive ligand displacement at PPARg – biochemical, fluorescence polarization, PolarScreen, PPARg partial agonist project, dose response (AID 504453)
# Settings: PPARg ligand-binding domain, fluorescence polarization competition; series mostly up to 10 µM; fold change, lower = more binding: at the top concentration
# Sequence of Peroxisome proliferator-activated receptor gamma (Homo sapiens) (P37231 232-505 limits assumed): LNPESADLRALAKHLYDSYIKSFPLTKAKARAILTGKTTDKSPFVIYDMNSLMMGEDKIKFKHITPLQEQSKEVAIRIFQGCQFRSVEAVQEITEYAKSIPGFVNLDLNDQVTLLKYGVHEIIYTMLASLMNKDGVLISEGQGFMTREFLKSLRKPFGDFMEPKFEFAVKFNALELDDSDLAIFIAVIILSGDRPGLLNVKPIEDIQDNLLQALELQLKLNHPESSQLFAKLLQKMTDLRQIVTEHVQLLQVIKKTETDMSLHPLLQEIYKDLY
row,SMILES,"fold change, lower = more binding"
1,O=C(Nc1ccccc1Cl)C(=O)c1cn(CC(=O)N2CCOCC2)c2ccccc12,0.99 fold (inactive)
2,COc1cccc(Cn2nc3c4cc(F)ccc4n(Cc4ccc(F)cc4)cc-3c2=O)c1,1.03 fold (inactive)
3,COc1ccc2c(c1)c(=O)c(C(=O)c1ccc(F)cc1)cn2CC(=O)Nc1ccc(F)cc1,1 fold (inactive)
4,COc1ccccc1N1C(=O)C2C(C(=O)c3ccccc3)=NN(c3ccc(C)cc3)C2C1=O (stereo unspecified),0.99 fold (inactive)
5,O=C(CSc1nc(=O)n(CCN2CCOCC2)c2c1CCCC2)Nc1cccc([N+](=O)[O-])c1,1.02 fold (inactive)
6,COc1ccccc1-n1cc(C(=O)c2cc(Cl)ccc2O)cc(C#N)c1=O,1 fold (inactive)
7,CCOc1ccc(C2c3[nH]c4ccccc4c3CCN2Cc2cccn2-c2ncccn2)cc1 (stereo unspecified),0.98 fold (inactive)
8,COc1ccc2c(c1)c(=O)c(C(=O)c1ccc(C)cc1)cn2CC(=O)Nc1ccc(F)cc1,0.99 fold (inactive)
9,O=C(C1=C(O)C(=O)N(c2nc3ccc(Cl)cc3s2)C1c1ccco1)c1ccco1 (stereo unspecified),1 fold (inactive)
10,CN1CCN(S(=O)(=O)c2ccc(Sc3nc4ccccc4[nH]3)c3nsnc23)CC1,1.01 fold (inactive)
11,Cc1cc(C(=O)CN2C(=O)C(=O)N(Cc3ccccc3)C2=O)c(C)n1-c1ccc2c(c1)OCCO2,1 fold (inactive)
